Screens as filed in PubChem.
An excerpt weighted towards active compounds, which were near 6.2% of everything screened.
KinaseGlo FLuc – blocks Kinase-Glo luciferase, a counter-screen artifact; Q27757; Kinase-Glo luciferase, ATP luminescence, 8 min; actives 0.28% (n = 200,000); Potency, µM (doses to about 38.3 µM), actives largely listed as inhibitors; AID 1379; note: nearly all actives have a fitted effect of over 60% in size
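Kinase-Glo luciferase light output from ATP and luciferin was measured with 10 uM ATP, within the enzyme's linear range. Buffer: 50 mM imidazole pH 7.2, 50 mM KCl, 7 mM MgCl2, 0.01% Tween 20, 0.05% BSA; luminescence read after 8 min at ambient temperature.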
VP16 counter – inhibits Gal4-VP16 luciferase reporter, ROR gamma counter-screen; Drosophila S2 Gal4-VP16 UAS-luciferase, luminescence, 20 h; Potency, µM (doses to about 53.6 µM), hits mostly inhibitors; actives 3.5% (n = 310,000);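 note: Gal4-VP16 expression switched on by copper sulfate through the metallothionein promoter; nearly all actives have a fitted effect of over 50% in size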
RORg inh – inhibitors of mouse ROR gamma transcriptional activity | Drosophila S2 Gal4-RORgamma UAS-luciferase reporter, 20 h | actives 5.4% (n = 310,000) | P51450 | Potency, µM (highest dose often 53.6 µM), usual class: inhibitors; note: nearly all actives have a fitted effect of over 60% in size
Target sequence (P51450 whole entry, looked up, the tested form may be a part): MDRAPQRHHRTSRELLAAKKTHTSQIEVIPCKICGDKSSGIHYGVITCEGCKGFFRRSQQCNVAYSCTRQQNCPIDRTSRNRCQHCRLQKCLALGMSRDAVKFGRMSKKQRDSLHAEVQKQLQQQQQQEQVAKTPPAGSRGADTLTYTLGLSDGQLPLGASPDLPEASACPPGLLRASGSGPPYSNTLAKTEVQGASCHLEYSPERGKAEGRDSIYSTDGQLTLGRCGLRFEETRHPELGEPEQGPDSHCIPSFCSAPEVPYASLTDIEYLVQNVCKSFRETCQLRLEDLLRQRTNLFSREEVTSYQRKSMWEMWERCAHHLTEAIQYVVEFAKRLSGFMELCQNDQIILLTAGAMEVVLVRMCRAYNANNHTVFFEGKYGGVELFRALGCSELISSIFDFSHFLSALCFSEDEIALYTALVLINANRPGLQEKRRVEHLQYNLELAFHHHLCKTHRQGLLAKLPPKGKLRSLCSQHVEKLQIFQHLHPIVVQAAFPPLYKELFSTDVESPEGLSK
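Stably transfected Drosophila Schneider cells are the test system, with ROR gamma fused to Gal4 and luciferase under UAS control; luminescence is read after 20 hr of 700 uM copper sulfate induction at ambient temperature.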
A number is an active result; n = inactive; u = inconclusive; x = not tested or not shown; [ ] = dose if it differs, or a comment. Calls come from the whole dose curve; as a rule, active = well fitted curve in the direction sought with a large enough effect; inconclusive = small, poorly fitted or top-dose-only effect, or another doubt; inactive = no such curve, though single readings can be large; an effect the other way counts as inactive or inconclusive.

SMILES | KinaseGlo FLuc | VP16 counter | RORg inh
O=c1[nH]c(=S)[nH]c(O)c1/C=C1/C=c2ccccc2=N1 | x | 13µM | 13µM
O=C1Nc2ccc(Cl)cc2C(c2ccccc2)=NC1O (configuration not stated) | n | n | n
O=C(N/N=C/c1c(O)n(CCc2ccccc2)c(=O)[nH]c1=O)c1ccncc1 | n | n | n
COC(=O)[C@H]1[C@@H](c2ccccc2)[C@@]2(c3ccccc3)Oc3ccccc3[C@@]1(O)[C@@H]2O | x | n[10 µM] | n[10 µM]
NNC(N)=S | x | n | 14µM
Nc1nc(N)c(Cn2ccnc2)c(=O)[nH]1 | n[7.66 µM] | x | x
C=CC(=O)OCC(C)C | x | n | n
O=[N+]([O-])c1c(Cl)c(Cl)c(Cl)c(Cl)c1Cl | x | n | n
C=Cn1ccnc1P(O)(=S)c1nc(C)c(CCOC(C)=O)s1 (configuration not stated) | x | u | 11µM
C[C@@H]1O[C@@H](O[C@H]2CC[C@@H](O[C@H]3[C@H](O)C[C@H](c4ccc5c(c4O)C(=O)C4=C(C5=O)[C@@]5(O)C(=O)C[C@](C)(O[C@H]6CC[C@H](O[C@H]7C=CC(=O)[C@H](C)O7)[C@H](C)O6)C[C@@]5(O)C=C4)O[C@@H]3C)O[C@H]2C)C=CC1=O | x | n | 0.5µM
C=Cn1ccnc1P(=S)(c1ccc(N(C)C)cc1)c1nccn1C=C | n | u | 10µM
O=c1c2cc(N3CCOCC3)ccc2[nH]c(=S)n1Cc1ccc(Cl)cc1 | n | 0.56µM | 8.9µM
CCOC(=O)C(O)(c1ccc(NC(=O)Oc2ccccc2)cc1)C(F)(F)F (configuration not stated) | n | n | n
Oc1ccccc1/C=N/NP(=S)(c1ccccc1)c1ccccc1 | n | n | 11µM
C=Cn1ccnc1P(=S)(c1c(C)nn(-c2ccccc2)c1C)c1nccn1C=C | n | n | n
COc1ccc(Cn2c(O)c(/C=N/NC(=O)c3ccccc3O)c(=O)[nH]c2=O)cc1 | n | u | u
CC(C)c1ccc(N2C(=O)NC(=O)/C(=C\c3cnc(-c4ccccc4)nc3)C2=O)cc1 | n | n | n
C[C@H](CN(C)C)C(C#N)(c1ccccc1)c1ccccc1 | n[7.66 µM] | x | x
CC(C)[C@@H](Br)C(=O)NCC(=O)O | n[7.66 µM] | x | x
COc1ccc(-c2nc3ccccc3c(=O)n2-c2cccnc2)cc1 | n | n | n
COC1=C[C@H]2[C@H]3Cc4ccc(OC)c(O)c4[C@@]2(CCN3C)CC1=O | n | n | n
CC1(C)CCC(C)(C)c2c1ccc(O)c2Cc1c(O)ccc2c1C(C)(C)CCC2(C)C | n[7.66 µM] | x | x
CCCCC[CH2][Hg][S]C1=C2N=CNC2NC(N)=N1 (configuration not stated) | n[7.66 µM] | x | x
Cc1cc(NC(=O)CCl)nn1C | n | u | n
CC1=NN(c2ccc(S(=O)(=O)O)cc2C)C(=[OH+])[C@H]1N=Nc1cc(S(=O)(=O)O)ccc1C(=O)O.O.[Cr] | n[7.66 µM] | x | x
SMILES | KinaseGlo FLuc | VP16 counter | RORg inh
Cc1cc(Cl)ccc1OCC(=O)O | n | n | n
COCCN(C(=O)CCl)c1c(C)cccc1C | x | n | n
CC(C)c1ccc(N2C(=O)NC(=O)/C(=C\C=C\c3ccco3)C2=O)cc1 | n | 4.5µM | u
CCOC(=O)c1ncc2[nH]c3ccc(OCc4ccccc4)cc3c2c1COC | n | 4.5µM | n
O=C(N/N=C/c1cccnc1)c1ccc(NC(=O)C(c2ccccc2)c2ccccc2)cc1 | n | 6.3µM | n
N[C@H](Cc1c[nH]c2ccccc12)P(=O)(O)O | n[7.66 µM] | x | x
COC(=O)C(O)(c1ccc(NC(=S)NC(=O)c2ccc(Cl)cc2Cl)cc1)C(F)(F)F (configuration not stated) | n | u | 5µM
C[C@H](c1ccccc1)N1CCN([C@@H](C)c2ccccc2)CC1 | n[7.66 µM] | x | x
O=C(N/N=C/c1c(O)n(Cc2ccccc2)c(=O)[nH]c1=O)c1ccccc1O | n | u | 11µM
FC(Cl)(Cl)Cl | x | n | n
CCc1c(C(=O)OC)ncc2[nH]c3cc(OC)c(OC)cc3c12 | n | x | x
Nc1cc(Cl)c2nonc2c1[N+](=O)[O-] | n | 2.8µM | 2µM
Clc1ccc(C(c2ccccc2Cl)C(Cl)(Cl)Cl)cc1 (configuration not stated) | x | n | n
O=C(c1ccc2c(c1)OCO2)C1CCCN(Cc2c(F)cccc2Cl)C1 (configuration not stated) | x | n | n
ClC(Cl)=C(Cl)Cl | x | n | n
CCOP(=S)(OCC)OCCSCC | x | n | n
CCOC(=O)C/C(C)=N/NC(=O)COc1ccccc1C | x | u | 14µM
Cn1ccc(NC(=O)CCl)n1 | n | 4.5µM | 5µM
O=C1NC(=O)N(Cc2ccccc2)C(=O)/C1=C/C=C/c1ccco1 | x | 13µM | u
COc1ccc(C(=O)O)cc1OC | n | n | n
CCCCCCC(=O)N/N=C/c1c(O)n(C(C)CC)c(=S)[nH]c1=O (configuration not stated) | x | u | 10µM
CCCCCCC(=O)N/N=C/c1c(O)n(C2CC2)c(=S)[nH]c1=O | x | n | n
CCOC(=O)C(O)(c1ccc(NC(=S)NC(=O)c2ccc(Cl)cc2Cl)cc1)C(F)(F)F (configuration not stated) | n | 10µM | 6.3µM
CC(C)[C@H](NC(=O)[C@H](CCC(=O)O)NC(=O)[C@H](Cc1ccccc1)NC(=O)[C@@H](C)NC(=O)[C@@H](N)Cc1ccc(O)cc1)C(=O)N[C@H](C(=O)NCC(N)=O)C(C)C | x | n | n
O=C(O)C[C@H]1OCC=C2CN3CC[C@@]45C6=CC(=O)C(=O)C([N+](=O)[O-])=C6N[C@H]4[C@H]1[C@H]2C[C@@H]35 | n[7.66 µM] | x | x
SMILES | KinaseGlo FLuc | VP16 counter | RORg inh
CC[C@]1(C2=NCCN2)Cc2ccccc2O1 | n | n | n
O=C(NC(=S)N1C[C@H]2C[C@H](C1)c1cccc(=O)n1C2)c1ccc(Cl)cc1Cl | x | n | 10µM
COc1cccc(C(=O)C2CCCN(Cc3ccon3)C2)c1 (configuration not stated) | n | n | n
NC(=S)Nc1ccccc1 | x | n | n
Clc1cccc2ccccc12 | x | n | n
S=c1nc(-c2ccccc2)n(-c2ccccc2)[nH]1 | x | u | 10µM
Cc1cc[c]([Sb]2[O]C([C@H](O)[C@H](O)C(=O)O)[C@@H](CO)[O]2)cc1 (some centres not stated) | n[7.66 µM] | x | x
CN1CCC(OC(=O)Cc2ccccc2)CC1 | n | n | n
COC(=O)C(O)(c1ccc(NC(=O)NC2CCCCC2)cc1)C(F)(F)F (configuration not stated) | n | n | u
COC(=O)C(N)CCCN=C(N)N[N+](=O)[O-] (configuration not stated) | n | x | x
C=C1C(O)C2OC3(CCC(/C=C/C(C)C4CC(C)=CC5(OC(CC(C)(O)C(=O)O)CCC5O)O4)O3)CCC2OC1C(O)CC(C)C1OC2(CCCCO2)CCC1C (configuration not stated) | n | 0.011µM | 0.004µM
OC[P+](CO)(CO)CO | x | n | n
Cc1ccc(N2C(=O)NC(=O)/C(=C\c3cc(C)n(-c4sc5c(c4C#N)CCCC5)c3C)C2=O)cc1 | n | n | n
CCOC(=O)/C(C#N)=C1/SC(C)C(=O)N1c1ccc(Br)cc1 (configuration not stated) | n | n | 11µM
COc1ccc(C(=O)NC(=S)NNC(=O)c2cccnc2)cc1 | x | n | 16µM
O=C(N/N=C/c1c(O)n(CCc2ccc(F)cc2)c(=O)[nH]c1=O)c1ccccc1 | x | n | n
COc1cccc(C(=O)C2CCCN(Cc3cccc(C)n3)C2)c1 (configuration not stated) | n | 14µM | u
Oc1ccc(/C=N/NP(=S)(c2ccccc2)c2ccccc2)c(O)c1O | n | n | n
